# Measured values: the supplement of paper PMC8728848
# About 410 targets per protein were measured; listed, in parts, are those with the strongest signals and a random draw of the rest.
# B1: Gal 4 (Homo sapiens), Q8K419 (protein)
# chain: MAYVPAPGYQPTYNPTLPYKRPIPGGLSVGMSVYIQGMAKENMRRFHVNFAVGQDDGADVAFHFNPRFDGWDKVVFNTMQSGQWGKEEKKKSMPFQKGKHFELVFMVMPEHYKVVVNGNSFYEYGHRLPVQMVTHLQVDGDLELQSINFLGGQPAAAPYPGAMTIPAYPAGSPGYNPPQMNTLPVMTGPPVFNPRVPYVGALQGGLTVRRTIIIKGYVLPTARNFVINFKVGSSGDIALHLNPRIGDSVVRNSFMNGSWGAEERKVAYNPFGPGQFFDLSIRCGMDRFKVFANGQHLFDFSHRFQAFQMVDTLEINGDITLSYVQI
# Experiments:
# Test in all cases: glycan array binding signal (z-score within array); higher = stronger binding
# Conditions in all cases: glycan notation: IUPAC condensed, linker removed
# Fuc(a1-2)Gal = target: Fuc(a1-2)Gal
# How it was run: (§1)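 Columns mapping to the same glycan were averaged after glycan names were converted to IUPAC-condensed notation. The data come from 3228 arrays in the Consortium for Functional Glycomics database, limited to those with an available protein sequence. Binding is reported as a within-array Z-score averaged across arrays of one protein sequence and across linkers.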
# [1] = target: Fuc(a1-2)Gal(b1-3)GlcNAc(b1-3)[Fuc(a1-2)Gal(b1-3)GlcNAc(b1-6)]GalNAc
# How it was run: as §1
# [2] = target: Fuc(a1-2)Gal(b1-3)GlcNAc6S
# How it was run: as §1
# [3] = target: Fuc(a1-2)Gal(b1-4)GlcNAc(b1-2)Man(a1-3)[Fuc(a1-2)Gal(b1-4)GlcNAc(b1-2)Man(a1-6)]Man(b1-4)GlcNAc(b1-4)[Fuc(a1-6)]GlcNAc
# How it was run: as §1
# [4] = target: Fuc(a1-2)Gal(b1-4)GlcNAc(b1-3)GalNAc
# How it was run: as §1
# [5] = target: Fuc(a1-2)Gal(b1-4)GlcNAc(b1-3)[Fuc(a1-2)Gal(b1-4)GlcNAc(b1-6)]GalNAc
# How it was run: as §1
# [6] = target: Fuc(a1-2)[Gal(a1-3)]Gal(b1-3)GalNAc
# How it was run: as §1
# [7] = target: Fuc(a1-2)[Gal(a1-3)]Gal(b1-3)GlcNAc
# How it was run: as §1
# [8] = target: Fuc(a1-2)[Gal(a1-3)]Gal(b1-4)Glc
# How it was run: as §1
# [9] = target: Fuc(a1-2)[Gal(a1-3)]Gal(b1-4)GlcNAc(b1-3)GalNAc
# How it was run: as §1
# [10] = target: Fuc(a1-2)[GalNAc(a1-3)]Gal
# How it was run: as §1
# [11] = target: Fuc(a1-2)[GalNAc(a1-3)]Gal(b1-3)GlcNAc
# How it was run: as §1
# [12] = target: Fuc(a1-2)[GalNAc(a1-3)]Gal(b1-3)GlcNAc(b1-2)Man(a1-3)[Fuc(a1-2)[GalNAc(a1-3)]Gal(b1-3)GlcNAc(b1-2)Man(a1-6)]Man(b1-4)GlcNAc(b1-4)GlcNAc
# How it was run: as §1
# [13] = target: Fuc(a1-2)[GalNAc(a1-3)]Gal(b1-3)GlcNAc(b1-6)GalNAc
# How it was run: as §1
# [14] = target: Fuc(a1-2)[GalNAc(a1-3)]Gal(b1-4)Glc
# How it was run: as §1
# [15] = target: Gal(a1-4)Gal(b1-4)GlcNAc(b1-2)Man(a1-3)[Gal(a1-4)Gal(b1-4)GlcNAc(b1-2)Man(a1-6)]Man(b1-4)GlcNAc(b1-4)GlcNAc
# How it was run: as §1
# Gal(b1-2)Gal = target: Gal(b1-2)Gal
# How it was run: as §1
# Gal(b1-3)Gal = target: Gal(b1-3)Gal
# How it was run: as §1
# [16] = target: Gal(b1-3)GalNAc(a1-3)[Fuc(a1-2)]Gal(b1-4)Glc
# How it was run: as §1
# [17] = target: Gal(b1-3)GalNAc(a1-3)[Fuc(a1-2)]Gal(b1-4)GlcNAc
# How it was run: as §1
# [18] = target: Gal(b1-3)[Fuc(a1-4)]GlcNAc(b1-2)Man(a1-3)[Gal(b1-3)[Fuc(a1-4)]GlcNAc(b1-2)Man(a1-6)]Man(b1-4)GlcNAc(b1-4)[Fuc(a1-6)]GlcNAc
# How it was run: as §1
# [19] = target: Gal(b1-3)[Fuc(a1-4)]GlcNAc(b1-6)GalNAc
# How it was run: as §1
# [20] = target: Gal(b1-4)GalNAc(a1-3)[Fuc(a1-2)]Gal(b1-4)GlcNAc
# How it was run: as §1
# [21] = target: Gal(b1-4)GlcNAc(a1-6)Gal(b1-4)GlcNAc
# How it was run: as §1
# [22] = target: Gal(b1-4)GlcNAc(b1-3)Gal(b1-4)Glc
# How it was run: as §1
# [23] = target: Gal(b1-4)GlcNAc(b1-3)Gal(b1-4)[Fuc(a1-3)GlcNAc(b1-6)]Gal(b1-4)Glc
# How it was run: as §1
# [24] = target: Gal(b1-4)GlcNAc(b1-6)[Gal(b1-3)]GalNAc
# How it was run: as §1
# Gal3S(b1-4)GlcNAc = target: Gal3S(b1-4)GlcNAc
# How it was run: as §1
# GalNAc(b1-3)GalNAc = target: GalNAc(b1-3)GalNAc
# How it was run: as §1
# GalNAc(b1-4)Gal(b1-4)Glc = target: GalNAc(b1-4)Gal(b1-4)Glc
# How it was run: as §1
# GalNAc(b1-4)GlcNAc = target: GalNAc(b1-4)GlcNAc
# How it was run: as §1
# Kdn(a2-3)Gal(b1-4)Glc = target: Kdn(a2-3)Gal(b1-4)Glc
# How it was run: as §1
# [25] = target: Man(a1-2)Man(a1-3)[Man(a1-2)Man(a1-6)]Man(a1-6)[Man(a1-2)Man(a1-2)Man(a1-3)]Man(b1-4)GlcNAc(b1-4)GlcNAc
# How it was run: as §1
# [26] = target: Neu5Ac(a2-3)Gal(b1-3)GlcNAc(b1-3)Gal(b1-3)GlcNAc
# How it was run: as §1
# [27] = target: Neu5Ac(a2-3)Gal(b1-4)GlcNAc(b1-2)Man
# How it was run: as §1
# [28] = target: Neu5Ac(a2-3)Gal(b1-4)[Fuc(a1-3)]GlcNAc(b1-3)Gal(b1-4)[Fuc(a1-3)]GlcNAc(b1-3)Gal(b1-4)[Fuc(a1-3)]GlcNAc
# How it was run: as §1
# [29] = target: Neu5Ac(a2-3)[GalNAc(b1-4)]Gal(b1-4)GlcNAc(b1-3)GalNAc
# How it was run: as §1
# [30] = target: Neu5Ac(a2-6)Gal(b1-4)GlcNAc(b1-2)Man(a1-3)[Neu5Ac(a2-6)Gal(b1-4)GlcNAc(b1-2)Man(a1-6)]Man(b1-4)GlcNAc(b1-4)GlcNAc
# How it was run: as §1
# [31] = target: Neu5Ac(a2-6)Gal(b1-4)GlcNAc(b1-2)Man(a1-6)[Man(a1-3)]Man(b1-4)GlcNAc(b1-4)GlcNAc
# How it was run: as §1
# [32] = target: Neu5Ac(a2-6)GlcNAc(b1-4)GlcNAc
# How it was run: as §1
# Neu5Ac(a2-8)Neu5Ac = target: Neu5Ac(a2-8)Neu5Ac
# How it was run: as §1
# Neu5Ac(b2-6)GalNAc = target: Neu5Ac(b2-6)GalNAc
# How it was run: as §1
# [33] = target: Neu5Ac9Ac(a2-3)Gal(b1-4)GlcNAc
# How it was run: as §1
binder,measurement,setting,value
B1,glycan array binding signal (z-score),Fuc(a1-2)Gal,-0.2
same,glycan array binding signal (z-score),[1],-0.088
same,glycan array binding signal (z-score),[2],1.3
same,glycan array binding signal (z-score),[3],-0.202
same,glycan array binding signal (z-score),[4],-0.199
same,glycan array binding signal (z-score),[5],-0.189
same,glycan array binding signal (z-score),[6],0.833
same,glycan array binding signal (z-score),[7],2.91
same,glycan array binding signal (z-score),[8],3.5
same,glycan array binding signal (z-score),[9],-0.006
same,glycan array binding signal (z-score),[10],-0.2
same,glycan array binding signal (z-score),[11],4.09
same,glycan array binding signal (z-score),[12],1.51
same,glycan array binding signal (z-score),[13],1.99
same,glycan array binding signal (z-score),[14],9.63
same,glycan array binding signal (z-score),[15],-0.194
same,glycan array binding signal (z-score),Gal(b1-2)Gal,-0.201
same,glycan array binding signal (z-score),Gal(b1-3)Gal,0.459
same,glycan array binding signal (z-score),[16],13.2
same,glycan array binding signal (z-score),[17],2.3
same,glycan array binding signal (z-score),[18],-0.174
same,glycan array binding signal (z-score),[19],-0.193
same,glycan array binding signal (z-score),[20],2.3
same,glycan array binding signal (z-score),[21],-0.188
same,glycan array binding signal (z-score),[22],1.11
same,glycan array binding signal (z-score),[23],-0.185
same,glycan array binding signal (z-score),[24],-0.059
same,glycan array binding signal (z-score),Gal3S(b1-4)GlcNAc,-0.136
same,glycan array binding signal (z-score),GalNAc(b1-3)GalNAc,-0.182
same,glycan array binding signal (z-score),GalNAc(b1-4)Gal(b1-4)Glc,-0.211
same,glycan array binding signal (z-score),GalNAc(b1-4)GlcNAc,-0.18
same,glycan array binding signal (z-score),Kdn(a2-3)Gal(b1-4)Glc,-0.243
same,glycan array binding signal (z-score),[25],-0.178
same,glycan array binding signal (z-score),[26],0.182
same,glycan array binding signal (z-score),[27],-0.197
same,glycan array binding signal (z-score),[28],-0.198
same,glycan array binding signal (z-score),[29],-0.147
same,glycan array binding signal (z-score),[30],-0.187
same,glycan array binding signal (z-score),[31],-0.204
same,glycan array binding signal (z-score),[32],-0.205
same,glycan array binding signal (z-score),Neu5Ac(a2-8)Neu5Ac,-0.203
same,glycan array binding signal (z-score),Neu5Ac(b2-6)GalNAc,-0.196
same,glycan array binding signal (z-score),[33],-0.189
